Test [1] can be described thus: qHTS profiling for inhibitors of Plasmodium falciparum proliferation (AID 504749). Further: nearly all actives have a fitted effect of over 60% in size.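 On activity, negative = inhibition: 0% = DMSO vehicle and full inhibition = artemisinin control.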 Particulars: P. falciparum in erythrocytes, SYBR Green DNA, 72 h. The method, boiled down: (§1)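 Infected RBCs, 0.3% parasitemia/2.5% Hct final; cpd 72 h, 37 C, 5% CO2; lysis buffer with saponin/triton/SYBR Green I, o/n RT dark; FI 485/535; norm. to artemisinin (0.29 uM) and DMSO.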
On the technique in general: Quantitative high-throughput screening tests each substance at several concentrations.

In test [2] the test system is 3D7. The test is described as above. As to conditions: P. falciparum in erythrocytes, SYBR Green DNA, 72 h; series mostly up to 28.7 µM. The method, boiled down: as §1
Test [3] concerns 7G8. Described as above. Particulars: P. falciparum in erythrocytes, SYBR Green DNA, 72 h; series mostly up to 28.7 µM. An outline of the steps:
as §1

For test [4], the system named is AA1029. The description is as above. Particulars: P. falciparum in erythrocytes, SYBR Green DNA, 72 h; series mostly up to 28.7 µM. The method, boiled down:
as §1

In test [5] the test system is AS120. The description is as above. As to conditions: P. falciparum in erythrocytes, SYBR Green DNA, 72 h; series mostly up to 28.7 µM. An outline of the steps: as §1
Test [6] deals with ATS189. Described as above. As to conditions: P. falciparum in erythrocytes, SYBR Green DNA, 72 h; series mostly up to 28.7 µM. An outline of the steps:
as §1

Test [7] deals with ATS95. The test is described as above. As to conditions: P. falciparum in erythrocytes, SYBR Green DNA, 72 h; series mostly up to 28.7 µM. The method, boiled down: as §1
The subject of test [8] is C2A. Described as above. As to conditions: P. falciparum in erythrocytes, SYBR Green DNA, 72 h; series mostly up to 28.7 µM. The method, boiled down: as §1
Test [9] relates to CP185. Described as above. Particulars: P. falciparum in erythrocytes, SYBR Green DNA, 72 h; series mostly up to 28.7 µM. An outline of the steps: as §1
Test [10] relates to CP191. Described as above. Particulars: P. falciparum in erythrocytes, SYBR Green DNA, 72 h; series mostly up to 28.7 µM. An outline of the steps: as §1
Test [11] concerns CP192. Described as above. As to conditions: P. falciparum in erythrocytes, SYBR Green DNA, 72 h; series mostly up to 28.7 µM. An outline of the steps:
as §1

The subject of test [12] is CP194. The description is as above. As to conditions: P. falciparum in erythrocytes, SYBR Green DNA, 72 h; series mostly up to 28.7 µM. The method, boiled down: as §1
Test [13] deals with CP201. The description is as above. Particulars: P. falciparum in erythrocytes, SYBR Green DNA, 72 h; series mostly up to 28.7 µM. The method, boiled down:
as §1

Test [14] concerns CP211. Described as above. As to conditions: P. falciparum in erythrocytes, SYBR Green DNA, 72 h; series mostly up to 28.7 µM. The method, boiled down: as §1
Test [15] deals with CP215. The description is as above. As to conditions: P. falciparum in erythrocytes, SYBR Green DNA, 72 h; series mostly up to 28.7 µM. The method, boiled down: as §1
Test [16] deals with CP217. The test is described as above. As to conditions: P. falciparum in erythrocytes, SYBR Green DNA, 72 h; series mostly up to 28.7 µM. An outline of the steps:
as §1

Test [17] relates to CP203. Described as above. As to conditions: P. falciparum in erythrocytes, SYBR Green DNA, 72 h; series mostly up to 28.7 µM. An outline of the steps: as §1
[18] abbreviates: at 28.7 µM (top of the series), parasite line A.
Where [19] appears, read: at 28.7 µM (top of the series), parasite line B.
Setting [20] is: at 12.8 µM (top of the series), parasite line A.
Where [21] appears, read: at 12.8 µM (top of the series), parasite line B.

Each structure is given as a SMILES string. Inconclusive results are not listed. A number with no mark means an inactive call. Activity calls are given as the source filed them. The call rests on the fitted dose curve; in most records, active means well fitted inhibition curve with a large enough effect; inconclusive means small, poorly fitted or top-dose-only effect; inactive means flat fitted curve, though single readings scatter.
Potency means the concentration at half of the fitted maximal effect.

As for `CCC(=O)c1ccc(O)cc1`, the figures for the activity, negative = inhibition in test [1] (setting [18]) and in test [1] (setting [19]) were 12.2% and 2.42%, respectively. Besides, the Potency entry in test [2], in test [3], in test [4], in [5], in test [6] and in test [7] was “inactive” throughout. Also, the Potency entry in test [8], in [9], in [10], in test [11], in [12] and in test [13] was “inactive” each time. In addition, the Potency result in [14], in test [15] and in test [16] was “inactive” throughout.
With `O=C(O)[C@@H]1CSCN1`, the activity, negative = inhibition in test [1] (setting [18]) is 8.72%; in test [1] (setting [19]), -0.798%. The Potency entry in test [2], in test [3], in [4], in test [5], in test [6] and in test [7] was “inactive” each time. In addition, the Potency result in test [8], in test [9], in [10], in test [11], in test [12] and in test [13] was “inactive” throughout. Besides, the Potency result in test [14], in test [15] and in test [16] was “inactive” in each case.
In the case of `CCOC(CN1CCN(CC(C)C(=O)c2ccccc2)CC1)c1ccccc1` (stereo not drawn), the activity, negative = inhibition was 2.77% in [1] (setting [18]) and 3.94% in test [1] (setting [19]). The Potency result in [2], in [5], in test [7], in test [8], in [9] and in test [10] was “inactive” in each case. The Potency entry in test [11], in [13], in test [14], in [15] and in test [16] was “inactive” each time. Moreover, the Potency in test [3] was 11.2 µM (active).
For the molecule `O=C1NC(=O)[C@@]2(CCOc3ccc(F)cc32)N1`, the activity, negative = inhibition was 7.16% in test [1] (setting [18]) and 9.22% in test [1] (setting [19]). The Potency entry in test [2], in test [3], in test [4], in test [5], in [6] and in test [7] was “inactive” in each case. The Potency result in test [8], in test [9], in test [10], in [11], in test [12] and in test [13] was “inactive” in each case. Further, the Potency entry in test [14], in test [15] and in test [16] was “inactive” throughout.
For `O=C(O)CN1C(=O)c2cccc3cccc(c23)C1=O`, the activity, negative = inhibition in test [1] (setting [18]) was -2.87%; in test [1] (setting [19]), 1.81%. The Potency entry in test [2], in test [3], in test [4], in [5], in [6] and in test [7] was “inactive” each time. Besides, the Potency result in [8], in test [9], in test [10], in test [11], in test [12] and in test [13] was “inactive” throughout. The Potency result in test [14], in test [15] and in [16] was “inactive” each time.
Regarding `C=Cc1c(C)c2cc3[nH]c(cc4nc(cc5nc(cc1[nH]2)C(C)=C5CCC(=O)O)C(CCC(=O)O)=C4C)c(C)c3C=C`, the activity, negative = inhibition in test [1] (setting [18]) was -6.02%; in test [1] (setting [19]), 6.67%. Moreover, the Potency entry in test [2], in test [3], in test [4], in test [5], in [6] and in test [7] was “inactive” each time. Moreover, the Potency entry in test [8], in test [9], in test [10], in test [11], in [12] and in test [13] was “inactive” each time. Also, the Potency result in [14], in [15] and in [16] was “inactive” in each case.
With `CCCCN1CCCC[C@H]1C(=O)Nc1c(C)cccc1C`, the activity, negative = inhibition in test [1] (setting [18]) is 5.7%; in [1] (setting [19]), 17.3%. The Potency entry in [2], in test [3], in test [4], in test [5], in [8] and in test [9] was “inactive” in each case. The Potency entry in test [10], in [11], in [13], in [14], in test [15] and in test [16] was “inactive” each time.
As to `CC(C)(C)C(=O)NCCCC(=O)O`, the activity, negative = inhibition in test [1] (setting [18]) is 13.3%; in [1] (setting [19]) it was -4.47%. Also, the Potency entry in test [2], in test [3], in [4], in test [5], in [6] and in test [7] was “inactive” throughout. The Potency entry in [8], in test [9], in [10], in test [11], in test [12] and in test [13] was “inactive” each time. Besides, the Potency entry in test [15] and in [16] was “inactive” each time.
Take `CC(=O)c1ccc2c(c1)N(CCCN(C)C)c1ccccc1S2`: the activity, negative = inhibition is 7.32% in [1] (setting [20]) and -24.3% in test [1] (setting [21]). Besides, the Potency result in test [2], in test [3], in test [4], in test [5], in test [6] and in test [7] was “inactive” in each case. In addition, the Potency entry in [8], in test [9], in test [10], in [11], in test [13] and in test [14] was “inactive” throughout. Moreover, the Potency entry in test [15] and in test [16] was “inactive” in each case.
On to `C#CCN(C)Cc1ccccc1`, for which the results for the activity, negative = inhibition in test [1] (setting [20]) and in test [1] (setting [21]) were 7.21% and -0.897%, respectively. Moreover, the Potency entry in test [2], in test [3], in test [4], in [5], in test [6] and in test [7] was “inactive” each time. Besides, the Potency entry in test [8], in test [9], in [10], in test [11], in test [12] and in [13] was “inactive” throughout. Also, the Potency result in [14] and in [16] was “inactive” throughout.
For `[O-][n+]1cccc(CO)c1`, the activity, negative = inhibition in [1] (setting [18]) is -0.247%; in test [1] (setting [19]), 11.6%. Besides, the Potency result in test [2], in test [3], in [4], in test [5], in test [6] and in test [7] was “inactive” in each case. Moreover, the Potency result in test [8], in [9], in test [10], in test [11], in test [12] and in test [13] was “inactive” throughout. For the same molecule, the Potency result in test [14], in test [15] and in [16] was “inactive” throughout.
`CC(=O)CCC(=O)O`: the results for the activity, negative = inhibition in test [1] (setting [18]) and in test [1] (setting [19]) were 10.3% and -7.9%, respectively. Also, the Potency entry in test [2], in test [3], in [4], in test [5], in [6] and in test [7] was “inactive” in each case. The Potency entry in [8], in [9], in test [10], in test [11], in [12] and in test [13] was “inactive” in each case. The Potency entry in test [14], in test [15] and in test [16] was “inactive” throughout.
`O=C(CCCN1CCN(c2ccccn2)CC1)c1ccc(F)cc1`: the values for the activity, negative = inhibition in [1] (setting [18]) and in [1] (setting [19]) were -3.57% and 15.4%, respectively. For the same molecule, the Potency result in test [2], in [3], in test [4], in test [5], in test [6] and in [7] was “inactive” each time. Also, the Potency entry in test [8], in [9], in test [10], in test [11], in test [12] and in test [13] was “inactive” in each case. In addition, the Potency result in test [14], in [15] and in [16] was “inactive” in each case.
For the molecule `NCCNCCNCCN`, the activity, negative = inhibition in test [1] (setting [18]) was 4.28%; in [1] (setting [19]) it was 2.86%. Also, the Potency result in [2], in test [3], in test [4], in test [5], in [6] and in test [8] was “inactive” each time. Besides, the Potency result in [9], in test [10], in test [11], in [12], in test [13] and in test [17] was “inactive” in each case. In addition, the Potency entry in [14] and in test [16] was “inactive” in each case.

The values above are taken from PubChem BioAssay (NCATS).
